# Experimental data published in the supplement of paper PMC3334620.
# The full ranking holds about 33,000 sequences; the median of “E-score (-0.5 to 0.5)” is about -0.01, and the highest 2% start at about 0.26. The entries come from a sample that favours the highest values as a whole.
# Target: Ste12 (UniProt P13574)
# Test: PBM E-score (8-mer binding enrichment) (E-score (-0.5 to 0.5)); higher = stronger / more preferred TF binding
# Settings: protein concentration: 200 nM; construct: GST-DNA-binding domain
# Procedure: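 Universal 'all 10-mer' protein binding microarrays (Agilent AMADID 015681) probed with GST-tagged S. cerevisiae TFs (full-length or DBD) made by in vitro transcription/translation (PURExpress), about 100-200 nM. Bound TF was detected with fluorescent anti-GST. Each ungapped 8-mer (which stands for itself and its reverse complement) is scored by the PBM enrichment score (E-score), a modified Wilcoxon-Mann-Whitney statistic from -0.5 to +0.5, computed with the Universal PBM Analysis Suite. Scale: above 0.35 generally sequence-specific binding.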
# Sequence of UniProt P13574 (P13574 whole entry): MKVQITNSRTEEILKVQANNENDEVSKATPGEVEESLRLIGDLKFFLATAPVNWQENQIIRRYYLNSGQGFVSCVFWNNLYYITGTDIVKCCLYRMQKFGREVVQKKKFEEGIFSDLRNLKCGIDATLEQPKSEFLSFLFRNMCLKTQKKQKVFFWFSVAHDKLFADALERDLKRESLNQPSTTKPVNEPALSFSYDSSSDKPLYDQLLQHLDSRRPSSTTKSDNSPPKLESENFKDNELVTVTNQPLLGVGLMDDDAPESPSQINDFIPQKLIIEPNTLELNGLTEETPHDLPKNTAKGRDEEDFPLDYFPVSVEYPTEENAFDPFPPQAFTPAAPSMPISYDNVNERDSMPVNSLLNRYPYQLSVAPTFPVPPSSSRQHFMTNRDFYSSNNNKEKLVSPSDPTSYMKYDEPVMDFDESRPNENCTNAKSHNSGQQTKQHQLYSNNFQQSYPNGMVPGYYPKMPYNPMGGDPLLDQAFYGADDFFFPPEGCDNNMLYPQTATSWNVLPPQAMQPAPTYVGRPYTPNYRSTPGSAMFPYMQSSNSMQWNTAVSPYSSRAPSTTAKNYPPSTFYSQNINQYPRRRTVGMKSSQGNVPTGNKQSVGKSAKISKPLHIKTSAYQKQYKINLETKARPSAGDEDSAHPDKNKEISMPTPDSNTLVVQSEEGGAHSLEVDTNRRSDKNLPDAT
row,Sequence,PBM E-score
1,ACCTCATC,-0.0717
2,TACTTCCA,0.0198
3,CTTCAAAC,0.218
4,CCCCGCCA,0.38
5,CAAACAAA,0.149
6,TGATCAAA,0.156
7,ACTGTGGA,-0.123
8,AAATCTGG,0.21
9,CATTTAAC,0.212
10,AATTCATG,0.255
11,AGTTCAAA,0.138
12,ATAAAAAG,0.315
13,CTGAAATC,-0.0192
14,CAATCCCA,-0.0795
15,TCATGACA,0.178
16,GGTTAAAA,0.256
17,CAAACCGA,0.0295
18,TAATTCTA,0.267
19,AGGAGGGC,-0.081
20,GACGCACC,-0.00732
21,CTGTCAAG,-0.2
22,AACTTATC,0.0734
23,GGAAATAA,0.284
24,GATAGAAC,0.0461
25,CGAGGTAG,-0.219

row,Sequence,PBM E-score
1,CTGTGTCA,0.0491
2,CCCGTCAC,0.0322
3,ATTTCAAA,0.272
4,ACCTTCTC,0.0171
5,CGTGGGGA,0.0623
6,AGTTTTAA,0.212
7,TATATTAA,0.22
8,ATGGACGG,-0.00997
9,CAAATAAG,0.0883
10,TGTTCAAA,0.17
11,ACCACCCG,-0.106
12,GCCTCTAC,-0.239
13,GACCGATA,-0.00126
14,CTTCTGCC,-0.122
15,GAAACGAC,0.317
16,ATAGCAGA,-0.0552
17,CAAACGCC,0.0326
18,GAGCTTGA,-0.176
19,ACCTTATG,0.0329
20,ACGTAAAG,0.0191
21,CGTGGAAA,0.19
22,GTTTCAGA,0.484
23,ACCGCGCG,0.273
24,CATGAGCG,-0.0776
25,AAAACATC,0.301

row,Sequence,PBM E-score
1,AAAAAGAC,0.153
2,ATGGCCGC,-0.0598
3,ACGGGTAC,-0.139
4,GCGTAAAA,0.163
5,AGGCCTAG,-0.218
6,AGGTGGGA,-0.049
7,GGAACGCC,-0.017
8,CGTGGCGC,-0.1
9,TAACCCGA,-0.0489
10,GCAGAGGC,-0.185
11,CACCCTGA,-0.00848
12,CAGCTCCC,-0.254
13,ACTTCCAT,0.0326
14,ACCTAACG,-0.137
15,GGTGGGAA,0.127
16,GGATTAAA,0.274
17,AAACCGCC,0.212
18,ACCATCGC,0.0245
19,AAGGTGAG,0.00195
20,AAAACAGG,-0.0182
21,AACAAGCC,-0.125
22,ATATAGAT,0.179
23,TTCATAAA,0.324
24,CTAACAAA,0.0819
25,CCATACCC,0.128

row,Sequence,PBM E-score
1,CGTTCGCA,-0.119
2,GCCTCAGC,-0.226
3,AAAACAAA,0.293
4,ACTGGGAA,0.0846
5,AACAAAAC,0.236
6,CCGTTTCC,0.139
7,CACCTATC,0.0217
8,GATTCATA,0.00383
9,AATGAATG,0.292
10,AGCCGGCG,0.106
11,AATGTAAT,0.187
12,TGGCCCCA,-0.094
13,GGAAAAGA,0.05
14,ATGTTTTG,0.335
15,AAACAAGT,0.149
16,ACCGCGCC,-0.034
17,ATACCAGG,0.0311
18,AATGGGAT,-0.185
19,ATAATAAA,0.255
20,CACCGCCA,0.0129
21,CAAACGGA,0.0164
22,GGGGCTAA,-0.0575
23,GACATTAA,0.173
24,CCAAGGGC,-0.139
25,GGCGGGGA,0.407

row,Sequence,PBM E-score
1,ATAAACTC,0.125
2,ATAAAACG,0.37
3,CGAAACCA,0.209
4,ATAACTAT,0.0787
5,CGAGGTAC,-0.0522
6,AACAAATT,0.268
7,ATAAACTG,0.302
8,GGCAATGA,-0.192
9,TAATGATA,0.272
10,TATTGAAA,0.304
11,CTCACCAA,0.284
12,GCATGATA,0.0794
13,ATAATACC,0.161
14,GCATGAAA,0.318
15,CTTGAAAG,-0.0999
16,GACTCTAA,0.115
17,AGCTGGGA,-0.0199
18,CCCGAGTC,0.0359
19,CATGAAGA,-0.0377
20,AGTAACAA,0.0502
21,GGCGGGAA,0.00719
22,AATAAGAG,0.0566
23,CGCGTTTC,0.234
24,GCTGCGCA,-0.229
25,ACTAAAAC,0.272

row,Sequence,PBM E-score
1,TATTCAGA,0.029
2,ATTTATTA,0.292
3,AACTTTAG,0.0874
4,TGTTATAA,0.283
5,TTTTAAAA,0.329
6,ACTGTTTG,0.188
7,GATTCGAA,0.277
8,GTGTTCCA,0.141
9,CAAACTAA,0.265
10,ATGTGAAA,0.202
11,AATGAAAA,0.292
12,ATTTATTG,0.0911
13,CGAAATAA,0.131
14,AGTTCGAC,-0.147
15,CGTAACAA,0.293
16,ATCACAGG,-0.0882
17,TAATTTAA,0.3
18,ATCTGAAC,-0.0162
19,TGTGAAAA,0.216
20,GTGAGACA,0.256
21,CCTTTTCG,0.19
22,ACTCTGCT,-0.0783
23,ATGGAAAT,0.0797
24,ATTTAACA,0.181
25,TTAAACAA,0.123

row,Sequence,PBM E-score
1,ACATCCCC,0.321
2,CAAAATAG,-0.0251
3,GAATATAA,0.161
4,ACCTGCTC,-0.0508
5,TCAAAACA,0.209
6,AATTTTTG,0.321
7,ATTAATGG,0.219
8,TTAATTAA,0.245
9,ATGTTACC,0.175
10,TAGTAAAA,0.211
11,CAACACCG,-0.103
12,ATCAAAAT,0.192
13,ATTGCGAC,0.277
14,CACACCAA,0.115
15,AGTATAAA,0.228
16,CCCCCCTC,-0.244
17,AAATGAAA,0.426
18,CGTGGTAA,-0.0665
19,AATTTAAC,0.208
20,ACCAGTAC,-0.11
21,ATCAAGCA,0.0192
22,AAAACGGT,0.152
23,ATCTCAGC,-0.112
